# COUP-TFII inh = blocks human COUP-TFII nuclear receptor. P24468. HEK293T NGFI-A luciferase reporter, luminescence. inhibition, % at 8.6 µM. 370,000 tested, 0.7% active;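 active = inhibition above a per-plate cutoff, mean inhibition of test wells between control levels plus 3 SD, cut at about 38% in these data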;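 also: cells cotransfected with COUP-TFII expression vector driving the NGFI-A reporter; 0% = median of COUP-TF2 test wells and 100% = reporter-only cells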
# NR5A2 inv ag = inverse agonists of human LRH-1 (NR5A2); HEK293T StAR-luciferase reporter, LRH-1 transfected, 24 h; AID 602396; 360,000 tested, 0.13% active; O00482; inhibition, % at 3.6 µM;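 active = inhibition above the mean inhibition of all tested compounds plus 3 SD, cut at about 73% in these data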;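 also: 0% = DMSO wells and 100% = reporter-only cells lacking LRH-1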
# SRC2 inh = human SRC2 (NCOA2) inhibition. Q15596. HEK293 GAL4-SRC2 luciferase reporter, luminescence. inhibition, % at 9 µM. 370,000 tested, 0.17% active. AID 651957;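 active = inhibition above the mean inhibition of all tested compounds plus 3 SD, set per campaign, cut at about 52% in these data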;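 also: 0% = DMSO treated cells and 100% = cells given Gossypol at 36 µM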
# NCOA1 inh = human NCOA1 inhibition | inhibition, % at 3.6 µM | AID 588354 | 360,000 tested, 0.12% active | HEK293 GAL4-SRC1 luciferase reporter, luminescence | Q15788;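 active = inhibition above the campaign mean plus 3 SD, with each screening campaign given its own cutoff, cut at about 60% in these data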;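 also: 0% = DMSO treated cells and 100% = gossypol at 36 µM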
# Target sequence (Q15788 whole entry, looked up, the tested form may be a part): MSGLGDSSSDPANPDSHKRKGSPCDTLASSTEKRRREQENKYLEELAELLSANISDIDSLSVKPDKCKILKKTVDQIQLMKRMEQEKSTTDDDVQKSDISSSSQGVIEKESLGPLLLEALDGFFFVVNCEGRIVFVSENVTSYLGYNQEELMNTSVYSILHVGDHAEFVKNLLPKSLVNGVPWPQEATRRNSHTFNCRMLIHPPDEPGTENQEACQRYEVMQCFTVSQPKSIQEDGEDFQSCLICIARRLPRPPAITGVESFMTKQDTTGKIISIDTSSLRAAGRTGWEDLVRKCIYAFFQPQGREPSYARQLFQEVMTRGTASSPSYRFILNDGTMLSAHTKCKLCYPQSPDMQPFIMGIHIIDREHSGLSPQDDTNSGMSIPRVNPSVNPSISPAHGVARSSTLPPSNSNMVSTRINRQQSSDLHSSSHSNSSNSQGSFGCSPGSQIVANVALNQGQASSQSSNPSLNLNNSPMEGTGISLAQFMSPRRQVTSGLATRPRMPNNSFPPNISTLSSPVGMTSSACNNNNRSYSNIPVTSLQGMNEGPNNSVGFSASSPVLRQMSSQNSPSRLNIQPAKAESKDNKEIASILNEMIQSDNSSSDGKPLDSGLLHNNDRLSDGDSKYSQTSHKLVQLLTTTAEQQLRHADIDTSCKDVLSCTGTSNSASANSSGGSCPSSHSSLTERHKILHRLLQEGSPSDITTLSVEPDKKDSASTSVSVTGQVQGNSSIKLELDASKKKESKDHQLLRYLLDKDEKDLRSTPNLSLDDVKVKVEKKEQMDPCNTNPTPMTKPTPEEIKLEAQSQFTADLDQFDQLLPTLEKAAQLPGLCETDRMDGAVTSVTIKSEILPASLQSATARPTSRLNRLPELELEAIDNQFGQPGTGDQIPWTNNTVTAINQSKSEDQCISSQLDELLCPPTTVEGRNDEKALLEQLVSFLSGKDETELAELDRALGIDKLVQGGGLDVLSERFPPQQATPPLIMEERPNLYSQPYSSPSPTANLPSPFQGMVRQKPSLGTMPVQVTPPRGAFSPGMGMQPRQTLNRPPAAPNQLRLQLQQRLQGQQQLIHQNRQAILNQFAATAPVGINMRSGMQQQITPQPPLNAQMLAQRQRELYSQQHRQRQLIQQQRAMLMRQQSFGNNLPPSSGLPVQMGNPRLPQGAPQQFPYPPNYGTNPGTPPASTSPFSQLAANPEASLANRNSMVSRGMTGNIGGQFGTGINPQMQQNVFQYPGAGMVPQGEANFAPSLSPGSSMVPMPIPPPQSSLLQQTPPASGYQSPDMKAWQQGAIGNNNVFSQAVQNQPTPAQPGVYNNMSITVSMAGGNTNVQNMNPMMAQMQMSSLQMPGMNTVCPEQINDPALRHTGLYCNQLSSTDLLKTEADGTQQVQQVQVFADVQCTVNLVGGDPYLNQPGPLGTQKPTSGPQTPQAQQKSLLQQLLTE
# NCOA3 inh = human NCOA3 inhibition; Q9Y6Q9; HEK293 GAL4-SRC3 luciferase reporter, luminescence; inhibition, % at 3.6 µM; 360,000 tested, 0.17% active; AID 588352;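 active = inhibition above a per-campaign cutoff, the mean of all compounds plus 3 SD, cut at about 60% in these data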;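 also: 0% = DMSO-treated cells and 100% = gossypol-treated cells at 36 µM; higher means less SRC3-driven luciferase light from the GAL4 reporter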
# Gli-Sufu antag = blocks Gli-Sufu signaling in a luciferase reporter. Sufu-KO-LIGHT fibroblasts, Gli luciferase reporter luminescence. inhibition, % at 5 µM. 340,000 tested, 0.74% active. AID 588413;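 active = inhibition above about 55%, limit read from the data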;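 also: 0% = DMSO-treated cells and 100% = wells with medium but no cells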
# VP16 Luc counter = inhibits VP16 reporter, flagging COUP-TFII antagonist hits | inhibition, % at 8.5 µM | HEK293 Gal4-VP16 luciferase reporter, luminescence | shares compounds with COUP-TFII inh | 2,500 tested, 25% active | AID 687007; in the data active = inhibition above about 13%
# COUP-TFII conf = confirmation of human COUP-TFII (NR2F2) inhibitors. shares compounds with COUP-TFII inh. HEK293 NGFI-A luciferase reporter, luminescence. inhibition, % at 8.5 µM. AID 687008. 2,500 tested, 45% active;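 active = mean inhibition over three repeats above a set limit taken from the earlier primary screen, cut at about 38% in these data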;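 also: 100% = cells given the luciferase reporter alone without the COUP-TF2 vector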
# Active calls of the source: *; nt = no result given. The list is not random: actives were taken first. Their share in the collection is about 1.3%.
SMILES,COUP-TFII inh,NR5A2 inv ag,SRC2 inh,NCOA1 inh,NCOA3 inh,Gli-Sufu antag,VP16 Luc counter,COUP-TFII conf
CC(O)C1C=CC=CC(=O)OC2CC3OC4C5OC5(C)CCC4(COC(=O)C4OC4(C)C(O)CO1)C2(C)C31CO1 (configuration not stated),91*,99*,74*,95*,94*,86*,nt,nt
CN1C(=O)[C@@]23C[C@]4(c5c[nH]c6ccccc56)c5ccccc5N(S(=O)(=O)c5ccccc5)[C@@H]4N2C(=O)[C@@H]1SS3,107*,nt,nt,nt,nt,nt,88*,90*
C[n+]1ccc(-c2ccccc2)c2ccccc21,40*,31,12,-6,20,46,-2,14
C[C@@H]1O[C@@H](O[C@@H]2C=C3CCC4C(CC[C@]5(C)[C@@H](c6ccc(=O)oc6)CC[C@]45O)[C@@]3(C)CC2)[C@H](O)[C@H](O)[C@H]1O (some centres not stated),81*,103*,71*,90*,93*,1,56*,82*
CC[C@H](C)[C@@H]1OC(=O)[C@H](C(C)C)N(C)C(=O)[C@H](C(C)C)NC(=O)[C@@H](C)[C@@H](CCCC#CBr)OC(=O)[C@H](C(C)C)N(C)C(=O)C2CCCN2C1=O (some centres not stated),25,nt,nt,nt,nt,nt,nt,nt
CCCn1ncc(CN2CCCC(C(=O)c3cccc(OC)c3)C2)c1C (configuration not stated),4,-5,-34,-10,14,16,nt,nt
COC(=O)C1C(OC(=O)c2ccccc2)CC2CCC1[N+]2(C)C (configuration not stated),11,nt,0,nt,nt,nt,nt,nt
O=[N+]([O-])c1ccccc1-c1cc(-c2ccccc2)cc(-c2ccccc2)[n+]1Cc1ccccc1Cl,56*,nt,-23,nt,nt,38,14*,44*
CCc1ccc(NC(=O)CN2CC(c3ccccc3)CC2=O)cc1 (configuration not stated),-11,8,-4,-1,15,5,nt,nt
CC(=NNC(=S)N1CC2CCC(CC2)C1)c1nccs1,-32,31,-13,25,25,91*,nt,nt
CC1OC(OC2CC(O)C3(CO)C4C(O)CC5(C)C(C6=CC(=O)OC6)CCC5(O)C4CCC3(O)C2)C(O)C(O)C1O (configuration not stated),84*,103*,73*,90*,92*,4,53*,80*
C[C@@H]1O[C@@H](O[C@@H]2C=C3CC[C@@H]4C(CC[C@]5(C)[C@@H](c6ccc(=O)oc6)CC[C@]45O)[C@@]3(C)CC2)[C@H](O)[C@H](O)[C@H]1O (some centres not stated),73*,100*,58*,93*,91*,-2,55*,81*
CCn1nc(-c2cccs2)nc2c(=O)n(C)c(=O)nc1-2,nt,6,nt,53,59,nt,nt,nt
CN=C1CN=C(c2ccc[nH]2)c2cc(Cl)ccc2N1,-8,nt,nt,nt,nt,nt,nt,nt
CC[n+]1c(/C=C/C=C/c2ccc(N(C)C)cc2)sc2ccccc21,79*,59,-21,34,62*,87*,23*,82*
COc1ccc(/C=C/C=C2C(=O)NC(=S)NC2=O)cc1,12,3,1,-10,8,3,nt,nt

# High-throughput results (PubChem BioAssay)
